Bioassay records (PubChem BioAssay)
DRD3 antagonist: qHTS of D3 Dopamine Receptor Antagonist: qHTS. 360,000 compounds, 2.5% hits. D(3) dopamine receptor (Homo sapiens), P35462. D3R cells, DiscoveRx beta-arrestin luminescence, antagonist mode; hits give low values. AID 652054, 2013. max response, negative = inhibition, %; in the data active means max response below about -50%; inconclusive means no clear call, values can overlap the other calls; further: on the % scale 0 is the no-effect control and ±100 the full control effect
Target sequence (P35462 whole entry, looked up): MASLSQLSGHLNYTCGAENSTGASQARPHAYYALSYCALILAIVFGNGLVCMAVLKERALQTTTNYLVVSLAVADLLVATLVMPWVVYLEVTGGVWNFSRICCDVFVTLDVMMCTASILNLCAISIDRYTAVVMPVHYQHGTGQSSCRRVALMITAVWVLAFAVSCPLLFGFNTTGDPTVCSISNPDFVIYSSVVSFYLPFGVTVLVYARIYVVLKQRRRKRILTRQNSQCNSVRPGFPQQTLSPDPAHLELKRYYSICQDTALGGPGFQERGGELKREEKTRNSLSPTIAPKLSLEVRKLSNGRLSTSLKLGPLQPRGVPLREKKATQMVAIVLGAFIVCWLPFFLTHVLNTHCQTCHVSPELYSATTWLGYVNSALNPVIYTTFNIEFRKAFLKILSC
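Cells expressing the human receptor were seeded at 1500 cells/well, incubated overnight at 37 degrees C in 5% CO2, then exposed to library compounds with dopamine controls for 90 minutes at 37 degrees C before luminescent detection.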
IL-1B inflam inh: qHTS for Inhibitors of Inflammasome Signaling: IL-1-beta AlphaLISA Primary Screen; THP-1 LPS/ATP IL-1B secretion, AlphaLISA, 16 h; hits give low values; activity change, % at 57.5 µM; 360,000 compounds, 4.7% hits; AID 743279, 2014; in the data active means activity change below about -50%; inconclusive means mostly about -30% to -49%; further: on the % scale 0 is the no-effect control and ±100 the full control effect
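Secreted IL-1B measured by AlphaLISA bead assay after 16 h compound exposure of THP-1 cells; compounds (final up to 57.5 uM) added 1 h before LPS (250 ng/mL) and ATP (1.25 mM) stimulation; lower signal means less secretion.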
TDP1 cell CPT: qHTS for Inhibitors of human tyrosyl-DNA phosphodiesterase 1 (TDP1): qHTS in cells in presence of CPT; chicken DT40 Tdp1-/-;hTDP1 cells + 20 nM CPT, ATP luminescence, 48 h; Potency, µM (highest dose often 46.2 µM), for the others: at the highest dose activity change, negative = growth inhibition, hits mostly inhibitors; 420,000 compounds, 12% hits; further: potency means the concentration at half of the fitted maximal effect; on the % scale 0 is the no-effect control and ±100 the full control effect; nearly all actives have a fitted effect of over 55% in size
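Chicken DT40 Tdp1-/- cells stably complemented with human TDP1 were seeded at 400 cells/well in medium containing 20 nM camptothecin, exposed to pin-transferred compounds, and grown at 37 °C for at least 48 hr. Viability was read as ATP luminescence.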
DRD3 agonist: qHTS of D3 Dopamine Receptor Agonist: qHTS; D3R DiscoveRx beta-arrestin cells, luminescence, 90 min; max activation, %; 410,000 compounds, 0.58% hits; AID 652048, 2013; in the data active means max activation above about 30%; further: 0% is about no effect
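Cells at 1500/well, incubated overnight, then treated with pinned compounds (dopamine as control) for 90 min at 37 degrees C. DiscoveRx reagent added for 30 - 60 minutes at room temperature; luminescence read.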
ClpP mod: qHTS Assay for Activators of ClpP; ATP-dependent Clp protease proteolytic subunit (Bacillus subtilis (strain 168)), P80244; purified B. subtilis ClpP, FRET peptide cleavage, 20 min; Potency, µM (doses to about 57.5 µM), for inactives: at the highest dose activity change, negative = active; 340,000 compounds, 1.9% hits; AID 651965, 2013; active means well fitted falling curve with a large enough effect; inconclusive means small, poorly fitted or top-dose-only effect; inactive means no such curve, though single readings can be large or run the other way; further: potency means the concentration at half of the fitted maximal effect; the source files actives as falling curves though it sought activators and does not explain the sign; nearly all actives have a fitted effect of over 65% in size
Target sequence (P80244 whole entry, looked up): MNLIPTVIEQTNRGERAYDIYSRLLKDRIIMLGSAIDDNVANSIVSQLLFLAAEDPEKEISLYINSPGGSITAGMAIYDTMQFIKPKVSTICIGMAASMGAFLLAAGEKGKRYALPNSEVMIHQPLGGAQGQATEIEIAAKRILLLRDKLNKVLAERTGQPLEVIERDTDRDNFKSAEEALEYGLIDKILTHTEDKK
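Buffer: 100 mM Tris/HCl pH8, 100 mM KCl, 0.05% low protease BSA, 2.5% glycerol, 0.01% Tween-20. ClpP 10 microg/mL final; 20 min RT; delta FRET normalized to ADEP and DMSO controls.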
DT40 TDP1 no CPT: qHTS for Inhibitors of human tyrosyl-DNA phosphodiesterase 1 (TDP1): qHTS in cells in absence of CPT; 420,000 compounds, 15% hits; Potency, µM (top dose mostly 46.2 µM), for inactives: at the highest dose activity change, negative = growth inhibition, usual class: inhibitors; DT40 Tdp1-/- hTDP1 cells, no CPT, ATP luminescence, 48 h; further: potency means the concentration at half of the fitted maximal effect; on the % scale 0 is the no-effect control and ±100 the full control effect; nearly all actives have a fitted effect of over 55% in size
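Seeded 400 DT40-hTDP1 cells/well (vehicle DMSO, no 20 nM CPT); pinned compounds; ≥48 hr at 37 °C; CellTiter-Glo luminescence as viability measure.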
An asterisk follows results filed as active; i = inactive; ? = inconclusive; . = not tested or not shown; ! = not confirmed by another sample. The list is not random: actives were taken first. Their share in the collection is about 21%. Unless noted, the call rests on the fitted dose curve; in most records, active means well fitted inhibition curve with a large enough effect; inconclusive means small, poorly fitted or top-dose-only effect; inactive means flat fitted curve, though single readings scatter.

SMILES	DRD3 antagonist	IL-1B inflam inh	TDP1 cell CPT	DRD3 agonist	ClpP mod	DT40 TDP1 no CPT
COc1ccc(N2CCN(CC(=O)c3ccc(O)c(C)c3O)CC2)cc1	-11	8	?	-2	-19%	21µM*
CCC(=O)c1ccc(OCC(=O)OCC(=O)Nc2sccc2C(N)=O)cc1	48	4	2%	6	.	-2%
CCC(=O)c1cn(CC(=O)Nc2ccc(C)cc2C)c2ccccc12	13	12	-18%	5	0%	-29%
COc1ccc(C(=O)N=c2sc3ccccc3n2C)cc1OC	16	1	?	1	.	15µM*
COc1ccc2cc(C(=O)C3CCCN(C(=O)c4snnc4C)C3)ccc2c1 (configuration not stated)	-1	?	16µM*	14	4%	23µM*
Cc1cc(N2CCOCC2)nc2ccc(NC(=O)CCC(=O)N3CCN(c4ccccc4F)CC3)cc12	5	7	?	5	3%	15µM*
Cc1ccc2c(CC(=O)N(Cc3ccc(N(C)C)cc3)Cc3ccco3)coc2c1C	.	.	16µM*	8	-17%	18µM*
CCOC(=O)c1ccc(NC(=O)CCC(=O)N2Cc3ccccc3Oc3ncccc32)cc1	.	.	16µM*	-12	-2%	21µM*
O=C(CC1C(=O)NCCN1C(=O)Nc1ccc(Cl)cc1)Nc1ccc(F)cc1 (configuration not stated)	-11	-64*	-29%	-7	.	-21%
O[C@@H]1CN(CC2CCCCC2)[C@@H](c2ccc(Cl)cc2)C[C@H]1n1cc(C2CC2)nn1	15	-51*	?	2	0%	23µM*
CCCCn1c(N)c(N(CCOC)C(=O)CSc2ccc([N+](=O)[O-])cc2)c(=O)[nH]c1=O	-2	29	-12%	-2	-2%	-19%
CC(C)Sc1nnc(SCC(=O)NCCCN2CCCC2=O)s1	16	7	-2%	3	0%	-7%
CCOC(=O)COc1ccc(/C=C(\C#N)c2nc3ccc(C)cc3[nH]2)cc1OC	.	.	?	6	12%	?
Cn1cc(/C=N/NC(=O)c2cccc([N+](=O)[O-])c2)c2ccccc21	-12	34	2%	-8	-4%	-28%
O=C(/C(N=Nc1cccc(C(F)(F)F)c1)=C(/O)c1cccs1)C(F)(F)F	?	-62*	?	-24	-2%	21µM*
C=CCn1c(Oc2cc(C)ccc2C)nc2c1c(=O)n(C)c(=O)n2C	-19	-1	15µM*	7	1%	16µM*
Cc1ccc(C(=O)Nc2nc3n(n2)C(c2ccccc2)C=C(c2ccccc2)N3)cc1 (configuration not stated)	.	.	?	7	-19%	?
COc1ccc(-c2cc(-c3cc(OC)ccc3O)[nH]n2)cc1	8	-8	21µM*	-5	-16%	?
c1cncc(-c2nc(NCCCN3CCOCC3)c3c4c(sc3n2)CCC4)c1	0	-129*	?	-10	.	23µM*
O=C(Nc1ccccc1)N1CCc2scc[n+]2-c2ccccc21	-17	?	5.8µM*	2	1%	12µM*
C=C(Cl)COc1ccc2c(CCCC)cc(=O)oc2c1	18	?	?	-11	28µM*	?
CCCN(Cc1cccs1)C(=O)Nc1ccc(F)c(Cl)c1	.	.	?	3	1%	?
O=C(Nc1ccc2c(c1)OCO2)c1cc(C2CCCCN2C(=O)CCc2ccccc2)on1 (configuration not stated)	0	-17	?	9	2%	?
CN(C)c1ccc(N=Nc2ccccc2Br)cc1	-26	18	-14%	-15	-2%	0%
Cc1nc2ncnn2c(C)c1CCC(=O)NCCc1ccccc1	15	3	?	-3	-2%	-27%
SMILES	DRD3 antagonist	IL-1B inflam inh	TDP1 cell CPT	DRD3 agonist	ClpP mod	DT40 TDP1 no CPT
CCOc1ccc2nc(N/C(N)=N/S(C)(=O)=O)nc(C)c2c1	20	?	-1%	-1	3%	-27%
Cc1c(C(=O)O)cccc1-c1ccc(/C=C2/NC(=O)N(c3ccccc3)C2=O)o1	-5	-3	?	-3	-15%	?
Nc1ccc(-c2nc3ccccc3o2)cc1	-3	8	-9%	-7	4%	-1%
Cc1ccc(S(=O)(=O)N2CCC(C(=O)OCC(=O)N(Cc3ccccc3)C(C)C)CC2)cc1C	2	44	-4%	5	-1%	?
COc1cc(OC)c(OC)cc1CN1CCCC(C(=O)c2ccccc2SC)C1 (configuration not stated)	-61*	18	?	-7	1%	21µM*
CC1(C)N=C(N)N=C(N)N1c1ccc(CCCCc2ccccc2)cc1	-6	?	0.65µM*	-1	2%	0.37µM*
Cc1cccc(-c2nc3scc(CCNC(=O)c4ccc(Br)o4)n3n2)c1	.	.	?	3	-6%	?
Cc1cc(NC(=O)CCC(=O)N(CCC(C)C)C(C(=O)NCC2CCCO2)c2ccccc2C)no1 (configuration not stated)	-1	-57*	-11%	41*	0%	?
C[C@H](CO)N1C[C@H](C)[C@@H](CN(C)S(=O)(=O)c2ccccc2)Oc2c(NC(=O)c3ccncc3)cccc2C1=O	22	-10	-11%	23	0%	-3%
CCN(CC)c1ccc2cc(C(=O)Nc3ccccn3)c(=O)oc2c1	21	-9	4.5µM*!	-3	-6%	?
COc1cc(C(=O)N2CCC(c3nc4ccccc4s3)CC2)cc(OC)c1OC	.	.	?	10	-1%	21µM*
COc1ccc(CCC(=O)NCCc2ccc(Cl)cc2)cc1	6	-24	-1%	8	.	-11%
